Measured values taken from PubChem BioAssay (NCI).
About 83,000 compounds went through this panel and 20% of them were active in at least one assay; those are over-represented in the sample as a whole.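 Values shown are percent growth following 48 h exposure of cells in 96-well plates to a single concentration of compound; below 10 was considered active.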 Calls of active or inactive are those of the source.

Experiments:
Test in all cases: NCI-60 one-dose screen, 48 h (100 = growth as untreated, 0 = no growth, -100 = all killed)
Details in all cases: 10 µM unless noted
HCT-15 colon = test system: HCT-15 colon
HT29 colon = test system: HT29 colon
SNB-75 CNS = test system: SNB-75 CNS
U251 CNS = test system: U251 CNS
PC-3 prostate = test system: PC-3 prostate
UACC-62 melanoma = test system: UACC-62 melanoma
LOX IMVI melanoma = test system: LOX IMVI melanoma
SK-MEL-28 melanoma = test system: SK-MEL-28 melanoma
SNB-19 CNS = test system: SNB-19 CNS
SK-MEL-5 melanoma = test system: SK-MEL-5 melanoma

Measured: growth

O=C1CSC(c2ccccc2Cl)N1c1nnc(-c2ccncc2)o1 (configuration not stated)
inactive: HCT-15 colon 98.5% | HT29 colon 98.4% | SNB-75 CNS 95.4% | U251 CNS 96.6% | PC-3 prostate 98.5% | UACC-62 melanoma 92.3% | LOX IMVI melanoma 102% | SK-MEL-28 melanoma 101%

C=C1CCC2C3(C)COC(c4ccccc4)OC3CCC2(C)C1C/C=C1/C(=O)OCC1O (configuration not stated)
inactive: HCT-15 colon 61.9% | HT29 colon 54.1% | SNB-75 CNS 35.9% | U251 CNS 64.9% | UACC-62 melanoma 67.4% | LOX IMVI melanoma 72.6%

COc1ccc2c(c1)cn1c3ccc(O)cc3[nH]c(=O)c21
active: HCT-15 colon 2.24% | HT29 colon -43.1% | LOX IMVI melanoma 3.95%
inactive: SNB-19 CNS 21.7% | U251 CNS 10.5% | PC-3 prostate 11% | SK-MEL-5 melanoma 13% | UACC-62 melanoma 39% | SK-MEL-28 melanoma 27.9%

COc1cc(C(=O)Nc2ccc(N(C)C)cc2)cc(OC)c1OC
inactive: HCT-15 colon 73.3% | HT29 colon 86.2% | SNB-75 CNS 74.9% | U251 CNS 95.4% | PC-3 prostate 91.4% | SK-MEL-5 melanoma 89.9% | UACC-62 melanoma 82% | LOX IMVI melanoma 93.3% | SK-MEL-28 melanoma 81.9%

CC(=O)N1CCN(CCNC(=O)n2cc(-c3ccncc3)c(-c3cc(O)cc(Cl)c3)n2)CC1
inactive: HCT-15 colon 51.1% | HT29 colon 21.7% | SNB-19 CNS 106% | U251 CNS 80.1% | PC-3 prostate 114% | UACC-62 melanoma 27.8% | LOX IMVI melanoma 68.3% | SK-MEL-28 melanoma 31.4%

CCCCCCCCCCCCCCCCC(=O)O.CCCCCCCCCCCCCCCCCC(=O)O.CCCCCCCCCCCCCCCCCC(=O)O.CCCCCCCCCCCCCCCCCC(=O)O.CCCCCCCCCCCCCCCCCC(=O)O.CO[CH-]OC12COC1CC(O)C1(C)C(O)C(OC(C)O)C3=C(C)C(OC(=O)C(O)C([NH-])c4ccccc4)CC(O)(C(OC(=O)c4ccccc4)C21)C3(C)C.[Cu+].[Zn].[Zn].[Zn].[Zn].[Zn] (configuration not stated)
inactive: HCT-15 colon 20.5% | HT29 colon 12% | SNB-19 CNS 29.6% | U251 CNS 33.6% | PC-3 prostate 30.5% | SK-MEL-5 melanoma 38.4% | UACC-62 melanoma 42.8% | LOX IMVI melanoma 39.4% | SK-MEL-28 melanoma 80.4%

O=C(NC(=S)NNC(=S)NNc1ccccc1)c1ccccc1
inactive: HCT-15 colon 54% | HT29 colon 81.2% | U251 CNS 48% | PC-3 prostate 32.6% | SK-MEL-5 melanoma 25.4% | UACC-62 melanoma 25.2% | LOX IMVI melanoma 48.3% | SK-MEL-28 melanoma 59.3%
active: SNB-75 CNS 4.67%

COc1cc(-c2nn(-c3ccc(NC(=O)Nc4cc(C(F)(F)F)cc(C(F)(F)F)c4)cc3)cc2-c2ccncc2)ccc1Cl
inactive: SNB-19 CNS 26.7% | PC-3 prostate 10.6%
active: HCT-15 colon 6.27% | HT29 colon -30.2% | U251 CNS 7.85% | SK-MEL-5 melanoma -71% | UACC-62 melanoma 3.75% | LOX IMVI melanoma -1.69% | SK-MEL-28 melanoma 5.41%

Cc1ccc(C(=O)NN)cc1
inactive: HCT-15 colon 102% | HT29 colon 111% | SNB-75 CNS 94.5% | PC-3 prostate 109% | SK-MEL-5 melanoma 108% | LOX IMVI melanoma 96.5% | SK-MEL-28 melanoma 109%

CC1(C)NC(=S)NC1=O
inactive: HCT-15 colon 102% | HT29 colon 105% | SNB-75 CNS 89.9% | U251 CNS 98.4% | PC-3 prostate 95.5% | SK-MEL-5 melanoma 101% | UACC-62 melanoma 108% | LOX IMVI melanoma 97.5% | SK-MEL-28 melanoma 110%

O=c1[nH]c2cc(O)ccc2n2cc3c(F)cccc3c12
inactive: HCT-15 colon 38.7% | HT29 colon 46.2% | SNB-19 CNS 42.3% | U251 CNS 27.6% | PC-3 prostate 46.4% | UACC-62 melanoma 39.8% | LOX IMVI melanoma 36.8% | SK-MEL-28 melanoma 24.7%
active: SK-MEL-5 melanoma 8.21%

CC(C)C(=O)c1ccc(Cl)s1
inactive: HCT-15 colon 97.5% | HT29 colon 120% | SNB-75 CNS 80.9% | U251 CNS 99.2% | PC-3 prostate 103% | SK-MEL-5 melanoma 92.8% | UACC-62 melanoma 100% | LOX IMVI melanoma 91% | SK-MEL-28 melanoma 111%

CCCCCC(=C/c1ccccc1)/C=N/N=C(N)N
inactive: SNB-75 CNS 56.6% | PC-3 prostate 37.8%
active: HCT-15 colon -37.8% | HT29 colon -66.3% | SK-MEL-5 melanoma -91.5% | LOX IMVI melanoma -37.6% | SK-MEL-28 melanoma -90.2%

O=c1[nH]c(=S)[nH]c(O)c1/C=C1\C=Nc2ccccc21
inactive: HCT-15 colon 56.2% | HT29 colon 58.6% | SNB-75 CNS 71.8% | U251 CNS 24% | PC-3 prostate 61.7% | SK-MEL-5 melanoma 75.8% | LOX IMVI melanoma 67% | SK-MEL-28 melanoma 96.8%

CCCCN(CCC)CCCCCCCCCCN1CCCc2ccccc21
inactive: HCT-15 colon 78.8% | HT29 colon 21.8% | SNB-75 CNS 89% | U251 CNS 87.7% | PC-3 prostate 45.8% | SK-MEL-5 melanoma 98.8% | LOX IMVI melanoma 67.8% | SK-MEL-28 melanoma 118%

COc1ccc(C(=O)N2N=C(c3ccc(Br)cc3)CC2c2cn(-c3ccccc3)nc2-c2ccccc2)cc1 (configuration not stated)
inactive: HCT-15 colon 58.9% | SNB-75 CNS 70.4% | SNB-19 CNS 65.3% | PC-3 prostate 36.1% | SK-MEL-5 melanoma 92.3% | UACC-62 melanoma 74.7% | LOX IMVI melanoma 44.5% | SK-MEL-28 melanoma 61.2%
active: U251 CNS 6.67%

CCOc1ccc(Br)cc1/C=C(\C#N)c1ccc([N+](=O)[O-])cc1
inactive: HCT-15 colon 84.7% | HT29 colon 87.1% | SNB-75 CNS 22.1% | U251 CNS 67.3% | PC-3 prostate 71.2% | SK-MEL-5 melanoma 81.8% | UACC-62 melanoma 91.7% | LOX IMVI melanoma 87.8% | SK-MEL-28 melanoma 58.6%

COc1cc(-c2nn(-c3ccc(NC(=O)c4ccc(Cl)c(Cl)c4)cc3)cc2-c2ccncc2)ccc1Cl
inactive: HCT-15 colon 10.9% | SNB-19 CNS 85.9% | U251 CNS 48.7% | PC-3 prostate 68.6% | SK-MEL-5 melanoma 64.8% | UACC-62 melanoma 64.4% | LOX IMVI melanoma 35.9% | SK-MEL-28 melanoma 67.8%
active: HT29 colon -14.7%

CC(=O)Oc1cc2ccccc2cc1C(C)C
inactive: HCT-15 colon 99.1% | HT29 colon 114% | SNB-75 CNS 92.3% | U251 CNS 112% | PC-3 prostate 115% | SK-MEL-5 melanoma 101% | UACC-62 melanoma 116% | LOX IMVI melanoma 109% | SK-MEL-28 melanoma 113%

Nc1nc2cc(O)ccc2n2cc3c(F)cccc3c12
inactive: HCT-15 colon 35.6% | HT29 colon 20.7% | SNB-19 CNS 35.9% | U251 CNS 32.8% | PC-3 prostate 42.2% | SK-MEL-5 melanoma 14.2% | UACC-62 melanoma 39% | LOX IMVI melanoma 34.9% | SK-MEL-28 melanoma 20%

O=C(Nc1ccc(-n2cc(-c3ccncc3)c(-c3ccc(Cl)c(O)c3)n2)cc1)c1ccc(Cl)c(Cl)c1
active: HT29 colon -34.7% | SK-MEL-5 melanoma -99.3% | SK-MEL-28 melanoma -7.55%
inactive: HCT-15 colon 12.2% | SNB-19 CNS 77.1% | U251 CNS 34.1% | PC-3 prostate 17.2% | UACC-62 melanoma 11.3% | LOX IMVI melanoma 29.1%

COC(=O)C(C(=O)OC)C(Br)C(Br)C(Br)c1ccccc1 (configuration not stated)
inactive: HCT-15 colon 79.7% | SNB-75 CNS 87.4% | SNB-19 CNS 100% | U251 CNS 94.8% | PC-3 prostate 101% | SK-MEL-5 melanoma 91.5% | UACC-62 melanoma 80.9% | SK-MEL-28 melanoma 106%
active: LOX IMVI melanoma -16%

Cn1c2c(cc(S(=O)(=O)c3ccccc3)c1=O)CCc1c-2cnn1-c1ccc(Cl)cc1
active: SNB-75 CNS -54.3% | SK-MEL-5 melanoma 6.71% | LOX IMVI melanoma 6.82% | SK-MEL-28 melanoma -36.7%
inactive: HCT-15 colon 39.5% | HT29 colon 16.8% | U251 CNS 20.7% | PC-3 prostate 28.8% | UACC-62 melanoma 35.4%

OCCN1CCN(CC/C=C2/c3ccccc3Sc3ccc(C(F)(F)F)cc32)CC1
inactive: HCT-15 colon 71.1% | HT29 colon 15.8% | SNB-75 CNS 56.5% | U251 CNS 41% | SK-MEL-5 melanoma 56.5% | UACC-62 melanoma 14.4% | LOX IMVI melanoma 65.5% | SK-MEL-28 melanoma 68%

COc1cc(OC)c(/C=C/c2ccc3ccccc3[n+]2C)c(OC)c1
inactive: HCT-15 colon 77.5% | SNB-75 CNS 11.2% | U251 CNS 13.3% | PC-3 prostate 10.7%
active: HT29 colon 3.11% | SK-MEL-5 melanoma -74% | UACC-62 melanoma 0.263% | LOX IMVI melanoma -33.2% | SK-MEL-28 melanoma 9.89%

COC(=O)c1cc(O)c2cc3c(cc2c1-c1cc(OC)c(OC)c(OC)c1)OCO3
active: HT29 colon -9.35% | SK-MEL-5 melanoma 3.09%
inactive: HCT-15 colon 23.6% | SNB-19 CNS 36.9% | U251 CNS 42.3% | UACC-62 melanoma 44.2% | LOX IMVI melanoma 29.7% | SK-MEL-28 melanoma 51.5%

CCN(CC)c1ccc2nc3ccc(N=Nc4ccc(O)cc4)cc3[n+](-c3ccccc3)c2c1
inactive: HCT-15 colon 65.6% | HT29 colon 28.9% | SNB-19 CNS 73.3% | U251 CNS 44.1% | PC-3 prostate 48.3% | SK-MEL-5 melanoma 46.3% | UACC-62 melanoma 59.3% | SK-MEL-28 melanoma 52.2%

C/C(=C\c1ccc2ccccc2c1)[N+](=O)[O-]
inactive: SNB-75 CNS 78% | SNB-19 CNS 90.6% | U251 CNS 72.7% | PC-3 prostate 25.3% | SK-MEL-5 melanoma 71.3% | UACC-62 melanoma 78.2% | SK-MEL-28 melanoma 37%
active: HT29 colon -9.28% | LOX IMVI melanoma -80.9%

Cc1c([C@H](C(Cl)Cl)[C@H](O)[C@H]2C[C@H](C)C(=O)O2)ccc2c1C(=O)[C@H]1[C@H]2C[C@@H](Br)[C@@]23O[C@@H](CO[C@H]2O)CC13C (some centres not stated)
active: HCT-15 colon 7.63%
inactive: HT29 colon 13.1% | SNB-75 CNS 58.4% | U251 CNS 14.4% | PC-3 prostate 30.4% | UACC-62 melanoma 26.6% | SK-MEL-28 melanoma 47.6%

C[n+]1c2ccccc2c(Nc2ccc(NS(=O)(=O)CCCCN=C(N)N)cc2)c2ccc(N)cc21
inactive: HCT-15 colon 79.2% | HT29 colon 34% | SNB-75 CNS 37.7% | U251 CNS 30% | PC-3 prostate 48.3% | SK-MEL-5 melanoma 34.2% | UACC-62 melanoma 50% | LOX IMVI melanoma 33.5% | SK-MEL-28 melanoma 72.7%

COc1cc2cn3c4ccc(O)cc4[nH]c(=O)c3c2cc1OC
active: HT29 colon -70.2% | SK-MEL-5 melanoma -90.7% | UACC-62 melanoma -9.19%
inactive: HCT-15 colon 23.3% | SNB-19 CNS 30.9% | U251 CNS 12% | PC-3 prostate 66.4% | SK-MEL-28 melanoma 11.5%
